# Experimental data as given in the supplement of paper PMC7411054.
# Where a name gives a salt, the structure may show the parent alone.
# Legend:
# Conditions in all cases: treatment time: 24 h
# A549-ACTB-RAB5A [1] = test: lowest phenotypically active concentration; higher = less potent
# Outline: (§1)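 Four wells per concentration (0.3, 1, 3 or 9 µM) were treated for 24 h in each of fifteen gene-edited reporter lines from A549, HepG2 and WPMY1 cells, then imaged live. After normalising live-cell features to solvent control wells, deviation was defined as ≥3 of 4 wells lying past the 95th percentile of control Euclidean distances. Reproducibility was defined as a median replicate Pearson correlation above the 95th percentile of non-replicates. Both had to hold for phenotypic activity.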
# A549-GM130-SQSTM1 [2] = test: as above
# Outline: as §1
# A549-TUBA1B-RELA [3] = test: as above
# Outline: as §1
# A549-ACTB-RAB5A [4] = test: phenotypically active (imaging signature differs from DMSO and reproducible) at any of 0.3-9 uM (binary (1 = active, 0 = inactive)); higher = active
# Outline: as §1
# A549-CANX-COX4 = test: as above
# Outline: as §1
# A549-GM130-SQSTM1 [5] = test: as above
# Outline: as §1
# A549-TP53BP1-CLTA = test: as above
# Outline: as §1
# A549-TUBA1B-RELA [6] = test: as above
# Outline: as §1
# HepG2-ACTB-RAB5A = test: as above
# Outline: as §1
# HepG2-CANX-COX4 = test: as above
# Outline: as §1
# HepG2-GM130-SQSTM1 = test: as above
# Outline: as §1
# HepG2-TP53BP1-CLTA = test: as above
# Outline: as §1
# HepG2-TUBA1B-RELA = test: as above
# Outline: as §1
# WPMY1-ACTB-RAB5A = test: as above
# Outline: as §1
# WPMY1-CANX-COX4 [7] = test: as above
# Outline: as §1
# WPMY1-GM130-SQSTM1 [8] = test: as above
# Outline: as §1
# WPMY1-TP53BP1-CLTA = test: as above
# Outline: as §1
# WPMY1-TUBA1B-RELA = test: as above
# Outline: as §1
# WPMY1-CANX-COX4 [9] = test: lowest phenotypically active concentration; higher = less potent
# Outline: as §1
# WPMY1-GM130-SQSTM1 [10] = test: as above
# Outline: as §1
Compound,lowest phenotypically active concentration (A549-ACTB-RAB5A [1]) [µM],lowest phenotypically active concentration (A549-GM130-SQSTM1 [2]) [µM],lowest phenotypically active concentration (A549-TUBA1B-RELA [3]) [µM],phenotypically active (A549-ACTB-RAB5A [4]),phenotypically active (A549-CANX-COX4),phenotypically active (A549-GM130-SQSTM1 [5]),phenotypically active (A549-TP53BP1-CLTA),phenotypically active (A549-TUBA1B-RELA [6]),phenotypically active (HepG2-ACTB-RAB5A),phenotypically active (HepG2-CANX-COX4),phenotypically active (HepG2-GM130-SQSTM1),phenotypically active (HepG2-TP53BP1-CLTA),phenotypically active (HepG2-TUBA1B-RELA),phenotypically active (WPMY1-ACTB-RAB5A),phenotypically active (WPMY1-CANX-COX4 [7]),phenotypically active (WPMY1-GM130-SQSTM1 [8]),phenotypically active (WPMY1-TP53BP1-CLTA),phenotypically active (WPMY1-TUBA1B-RELA),lowest phenotypically active concentration (WPMY1-CANX-COX4 [9]) [µM],lowest phenotypically active concentration (WPMY1-GM130-SQSTM1 [10]) [µM]
Nc1ncnc2c1c(-c1ccc(Oc3ccccc3)cc1)nn2C1CCCC1,9,9,3,1 (active),0 (inactive),1 (active),0 (inactive),1 (active),0 (inactive),0 (inactive),0 (inactive),0 (inactive),0 (inactive),0 (inactive),0 (inactive),0 (inactive),1 (active),0 (inactive),,
O=C(Nc1ccncc1)c1cc([N+](=O)[O-])ccc1Cl,3,,9,1 (active),0 (inactive),0 (inactive),1 (active),1 (active),1 (active),1 (active),1 (active),1 (active),1 (active),0 (inactive),1 (active),1 (active),0 (inactive),1 (active),9,9
O=C(CCCCCCC(=O)Nc1ccc([C@H]2O[C@@H](CSc3nc(-c4ccccc4)c(-c4ccccc4)o3)C[C@@H](c3ccc(CO)cc3)O2)cc1)NO [Tubacin],9,9,,1 (active),0 (inactive),1 (active),0 (inactive),0 (inactive),0 (inactive),0 (inactive),0 (inactive),0 (inactive),0 (inactive),1 (active),1 (active),1 (active),1 (active),1 (active),9,3
O=S(=O)(c1cccc2cnccc12)N1CCNCC1,3,,9,1 (active),0 (inactive),0 (inactive),1 (active),1 (active),1 (active),1 (active),1 (active),1 (active),1 (active),1 (active),1 (active),1 (active),1 (active),1 (active),9,9
Cc1ccc(S(=O)(=O)c2ccc([N+](=O)[O-])o2)cc1,3,3,,1 (active),0 (inactive),1 (active),0 (inactive),0 (inactive),1 (active),0 (inactive),1 (active),0 (inactive),1 (active),1 (active),1 (active),1 (active),1 (active),1 (active),9,3
CC(C)(C)c1ccc(C(O)CCCN2CCC(C(O)(c3ccccc3)c3ccccc3)CC2)cc1 (stereo not drawn) [terfenadine],9,3,,1 (active),0 (inactive),1 (active),0 (inactive),0 (inactive),1 (active),0 (inactive),0 (inactive),0 (inactive),1 (active),0 (inactive),0 (inactive),1 (active),0 (inactive),1 (active),,3
CC(C)c1c(C(=O)Nc2ccccc2)c(-c2ccccc2)c(-c2ccc(F)cc2)n1CC[C@@H](O)C[C@@H](O)CC(=O)O [atorvastatin],3,,,1 (active),0 (inactive),0 (inactive),0 (inactive),0 (inactive),1 (active),1 (active),1 (active),1 (active),1 (active),1 (active),1 (active),1 (active),1 (active),1 (active),3,3
Cc1ccc(O)c([C@H](CCN(C(C)C)C(C)C)c2ccccc2)c1 [Tolterodine L-tartrate],9,9,,1 (active),0 (inactive),1 (active),0 (inactive),0 (inactive),0 (inactive),0 (inactive),0 (inactive),0 (inactive),0 (inactive),0 (inactive),0 (inactive),1 (active),0 (inactive),0 (inactive),,9
CC[C@H](CO)Nc1nc(Nc2cccc(-c3ccccn3)c2)c2ncn(C(C)C)c2n1 [(R)-DRF053 dihydrochloride],9,9,,1 (active),0 (inactive),1 (active),0 (inactive),0 (inactive),1 (active),0 (inactive),1 (active),1 (active),1 (active),0 (inactive),1 (active),0 (inactive),0 (inactive),1 (active),9,
CC(C)c1nc(CN(C)C(=O)N[C@H](C(=O)N[C@@H](Cc2ccccc2)C[C@H](O)[C@H](Cc2ccccc2)NC(=O)OCc2cncs2)C(C)C)cs1 [ritonavir],9,9,,1 (active),0 (inactive),1 (active),0 (inactive),0 (inactive),0 (inactive),0 (inactive),1 (active),0 (inactive),0 (inactive),0 (inactive),0 (inactive),0 (inactive),0 (inactive),0 (inactive),,
NC(=O)[C@@H](CCC(F)(F)F)N(Cc1ccc(-c2ncon2)cc1F)S(=O)(=O)c1ccc(Cl)cc1 [avagacestat],9,,,1 (active),0 (inactive),0 (inactive),0 (inactive),0 (inactive),1 (active),0 (inactive),0 (inactive),0 (inactive),0 (inactive),0 (inactive),0 (inactive),0 (inactive),0 (inactive),0 (inactive),,
Fc1ccccc1Nc1nc2nonc2nc1Nc1ccccc1F,9,3,9,1 (active),0 (inactive),1 (active),0 (inactive),1 (active),0 (inactive),0 (inactive),0 (inactive),1 (active),1 (active),1 (active),1 (active),0 (inactive),0 (inactive),0 (inactive),9,
O=C1c2c(O)cccc2Cc2cccc(O)c21 [anthralin],9,9,,1 (active),0 (inactive),1 (active),0 (inactive),0 (inactive),0 (inactive),0 (inactive),0 (inactive),0 (inactive),0 (inactive),1 (active),0 (inactive),1 (active),0 (inactive),1 (active),,9
CCOC(=O)c1c2c3c(cccc3[nH]c1=O)C(=O)c1ccccc1-2,1,1,,1 (active),0 (inactive),1 (active),0 (inactive),0 (inactive),0 (inactive),0 (inactive),0 (inactive),1 (active),0 (inactive),0 (inactive),0 (inactive),0 (inactive),0 (inactive),0 (inactive),,
CC(C)(C)n1nc(-c2ccc(Cl)cc2)c2c(N)ncnc21,1,,9,1 (active),0 (inactive),0 (inactive),0 (inactive),1 (active),1 (active),0 (inactive),0 (inactive),1 (active),0 (inactive),0 (inactive),0 (inactive),0 (inactive),0 (inactive),0 (inactive),,
COc1cc(OC)c2c(=O)[nH]c(-c3cc(C)c(OCCO)c(C)c3)nc2c1 [apabetalone],9,9,,1 (active),0 (inactive),1 (active),0 (inactive),0 (inactive),1 (active),1 (active),1 (active),0 (inactive),0 (inactive),0 (inactive),0 (inactive),0 (inactive),1 (active),1 (active),,
Cc1cccc(-c2nn(C(=S)Nc3ccccc3)cc2-c2ccnc3ccccc23)n1,,9,3,0 (inactive),1 (active),1 (active),0 (inactive),1 (active),1 (active),1 (active),1 (active),1 (active),1 (active),1 (active),1 (active),1 (active),1 (active),1 (active),9,9
CC(=O)S[C@@H]1CC2=CC(=O)CC[C@]2(C)[C@H]2CC[C@@]3(C)[C@@H](CC[C@@]34CCC(=O)O4)[C@H]12 [spironolactone],9,,,1 (active),0 (inactive),0 (inactive),0 (inactive),0 (inactive),0 (inactive),0 (inactive),0 (inactive),0 (inactive),0 (inactive),0 (inactive),0 (inactive),1 (active),0 (inactive),0 (inactive),,9
CC(C)NC[C@H](O)COc1cccc2ccccc12 [(S)-(-)-Propranolol hydrochloride],,9,,0 (inactive),0 (inactive),1 (active),0 (inactive),0 (inactive),0 (inactive),0 (inactive),0 (inactive),0 (inactive),0 (inactive),0 (inactive),0 (inactive),0 (inactive),0 (inactive),0 (inactive),,
O=C1NCCCc2c1oc1ccc(O)cc21,9,,,1 (active),0 (inactive),0 (inactive),0 (inactive),0 (inactive),0 (inactive),1 (active),0 (inactive),0 (inactive),1 (active),1 (active),0 (inactive),1 (active),0 (inactive),1 (active),,9
Cn1cc(-c2ccc3nnc(Sc4ccc5ncccc5c4)n3n2)cn1,,,,0 (inactive),1 (active),0 (inactive),1 (active),0 (inactive),1 (active),0 (inactive),0 (inactive),0 (inactive),0 (inactive),0 (inactive),0 (inactive),1 (active),0 (inactive),0 (inactive),,1
COc1ccc(CCc2nc3c(C)c(-c4c(C)noc4C)c(C)cc3n2CCN2CCOCC2)cc1,,9,,0 (inactive),0 (inactive),1 (active),0 (inactive),0 (inactive),0 (inactive),0 (inactive),0 (inactive),0 (inactive),0 (inactive),0 (inactive),0 (inactive),0 (inactive),0 (inactive),0 (inactive),,
